# Results published in article PMC4336329 (PLoS ONE, 2015).
# Among all 310,000 compounds or so, about 14,000 (4.5%) showed an effect of 50% or more. Effects have a minus sign here. For the sample, strong results were picked, then their nearest neighbours and some compounds at random.
# Target: human ether-à-go-go-related gene (hERG) potassium channel (human, UniProt Q12809)
# Experiment: primary screen, population patch clamp on CHO cells stably expressing hERG; higher = less effect of the substance
# 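Further: peak tail current of the secondary pulse compared with the same well before compound.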
# human ether-à-go-go-related gene (hERG) potassium channel, sequence (Q12809 whole entry, looked up): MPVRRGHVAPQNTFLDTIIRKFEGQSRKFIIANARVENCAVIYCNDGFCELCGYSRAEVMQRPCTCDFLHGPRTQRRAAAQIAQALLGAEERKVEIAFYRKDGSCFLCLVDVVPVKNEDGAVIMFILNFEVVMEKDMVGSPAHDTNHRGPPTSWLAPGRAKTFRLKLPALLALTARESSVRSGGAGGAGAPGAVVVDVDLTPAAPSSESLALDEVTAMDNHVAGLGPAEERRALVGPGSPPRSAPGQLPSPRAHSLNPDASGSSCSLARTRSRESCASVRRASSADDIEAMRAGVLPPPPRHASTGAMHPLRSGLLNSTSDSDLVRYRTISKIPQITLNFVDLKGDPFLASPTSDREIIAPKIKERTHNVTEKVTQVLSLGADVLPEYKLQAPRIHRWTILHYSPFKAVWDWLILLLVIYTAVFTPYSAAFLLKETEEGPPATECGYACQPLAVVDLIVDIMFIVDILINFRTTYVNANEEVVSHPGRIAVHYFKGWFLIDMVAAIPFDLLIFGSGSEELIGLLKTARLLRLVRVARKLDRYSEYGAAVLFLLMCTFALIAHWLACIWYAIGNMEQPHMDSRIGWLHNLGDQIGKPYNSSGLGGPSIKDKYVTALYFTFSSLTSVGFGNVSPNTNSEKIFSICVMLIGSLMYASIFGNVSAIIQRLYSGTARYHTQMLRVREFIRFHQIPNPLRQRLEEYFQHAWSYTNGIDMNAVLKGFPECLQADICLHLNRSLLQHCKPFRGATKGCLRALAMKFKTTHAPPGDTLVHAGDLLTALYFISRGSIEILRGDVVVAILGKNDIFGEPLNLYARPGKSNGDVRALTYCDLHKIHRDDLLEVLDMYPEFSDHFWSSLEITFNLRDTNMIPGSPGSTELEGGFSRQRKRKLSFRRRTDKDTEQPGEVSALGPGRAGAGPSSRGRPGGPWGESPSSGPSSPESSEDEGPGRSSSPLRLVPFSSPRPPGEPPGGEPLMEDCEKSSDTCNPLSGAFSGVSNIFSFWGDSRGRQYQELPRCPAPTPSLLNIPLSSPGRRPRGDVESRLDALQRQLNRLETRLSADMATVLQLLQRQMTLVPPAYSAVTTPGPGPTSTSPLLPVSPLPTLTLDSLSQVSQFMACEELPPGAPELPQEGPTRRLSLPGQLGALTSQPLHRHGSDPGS
row,SMILES,"hERG current change (%, negative = inhibition) at 10uM [%]"
1,Cc1nn(-c2ccccc2)c(C)c1C(=O)OCC(=O)N1CCN(S(=O)(=O)c2ccccc2)CC1,-11
2,c1ccc(CCNc2nc(-c3ccccn3)nc3ccccc23)cc1,-78.6
3,COc1cc2c(cc1OC)C(=O)Cc1ccc3c(c1CN(C)CC2)OCO3,-54.1
4,CSc1ccccc1NC(=O)CSc1nnc(CNC(=O)c2ccccc2F)n1C,11.2
5,CCOC(=O)C(=O)N1CCN(c2cc3c(cc2[N+](=O)[O-])n(C)c(=O)n3C)CC1,-24.2
6,Cc1ncoc1C(=O)N1CCCC(C(=O)c2ccc3c4c(cccc24)CC3)C1 (stereo not shown),-15.5
7,CC(C)C(=O)NC(=S)Nc1sc2c(c1C(N)=O)CCCC2,13.5
8,O=C(O)c1cccc2c1/C(=N/Nc1ccc([N+](=O)[O-])cc1[N+](=O)[O-])c1ccccc1-2,19.7
9,Cc1csc(NC(=O)CCC(=O)N(CC(=O)NC2CCCC2)c2ccccc2)n1,-3.43
10,O=C(c1ccc([N+](=O)[O-])cc1)N1CCSC1c1ccc(Br)cc1 (stereo not shown),-64.2
11,CC(C)(C)OC(=O)NCCCCCNC(=O)c1[nH]cnc1C(=O)Nc1ccccc1,-53.2
12,COc1ccc(S(=O)(=O)Nc2ccccc2C(N)=O)cc1OC,10.1
13,CC(CNC(=O)c1cc(COc2ccc3ncccc3c2)on1)c1ccccc1 (stereo not shown),9.51
14,COC(=O)c1ccccc1NC(=O)c1ccc(COc2ccc(C)c(C)c2)o1,11.9
15,CC(=O)Nc1ccc(NC(=O)c2cc[n+]([O-])cc2)cc1,25.2
16,CC(C)CCNC(=O)CCCc1ccccc1,14.5
17,CCN(CCCNC(=O)COc1cc(=O)n(C)c2ccccc12)c1ccccc1,-41.3
18,CC1CCN(CCc2nc3cc(NC(=O)COc4ccc(Cl)cc4)ccc3n2C)CC1,-74.7
19,CC(C)n1c(N2CCN(S(=O)(=O)c3cccc([N+](=O)[O-])c3)CC2)nc2ccccc21,-71
20,CCN(CC)CCP(=O)(c1ccccc1)c1ccccc1,-15.2
21,O=S(=O)(Nc1ncccn1)c1ccc(NC(=S)NCc2cccnc2)cc1,33.8
22,CCOC(=O)N1CCC(N2Cc3cccc(C(=O)Nc4ccc(CC)cc4)c3C2=O)CC1,-42.6
23,Cc1ccc(C(=O)N2CCCCC2)cc1S(=O)(=O)N1CCCC1,5.55
24,COCCC1CCCCN1C(=O)c1cccc(OC2CCN(C3CCCC3)CC2)c1 (stereo not shown),17.6

row,SMILES,"hERG current change (%, negative = inhibition) at 10uM [%]"
1,O=C(Nc1ncnc2sc3c(c12)CCC3)c1ccco1,-4.5
2,N#Cc1ccccc1S(=O)(=O)N1CCN(CC(=O)NC(=O)NC2CCCCC2)CC1,-31.6
3,O=C(NCCCN1CCCCC1)c1ccc(CS(=O)c2ccc(F)cc2)o1 (stereo not shown),-0.35
4,Cc1ccc2nc(Cl)c(CN(Cc3cccs3)C(=O)C3CC3)cc2c1,8.82
5,Cc1cccc(-c2n[nH]c(=S)n2Cc2ccccc2)c1,-2.87
6,CCc1cccc(C)c1NC(=O)COC(=O)Cc1ccsc1,10.4
7,Cc1cc(S(=O)(=O)Nc2nc(CN3CCOCC3)nc3sc4c(c23)CCCC4)ccc1F,-17.2
8,O=C(COc1ccc([N+](=O)[O-])cc1)N(Cc1cccs1)C1CCS(=O)(=O)C1 (stereo not shown),-52.3
9,O=c1c2ccccc2ncn1Cc1ccco1,-19.8
10,Cn1c(Cl)c(/C=N/OC(=O)c2ccc(Cl)cc2)c2ccccc21,-5.13
11,COc1ccc(CNC(=O)C2COc3ccccc3O2)c(OC)c1 (stereo not shown),-26.4
12,O=C(/C=C/c1ccccc1)N1CCOCC1,13.9
13,CCCCCN(C(=O)CCC(=O)OCC(=O)c1ccc(C(C)(C)C)cc1)c1c(N)n(CCCC)c(=O)[nH]c1=O,-33.7
14,Cc1ccc2[nH]c(=O)c(CN(CC3COCCO3)C(=O)Nc3ccccc3C)cc2c1 (stereo not shown),3.87
15,CC(C)c1cc(C(=O)N2CCCC(C(=O)c3ccc4ccccc4c3)C2)on1 (stereo not shown),-21.8
16,O=C(CSc1nnc(-c2cccnc2)o1)N1CCCCC1,9.4
17,COc1ccc(-c2nnc(SCc3nnc(-c4ccc(Cl)cc4)o3)n2-c2ccccc2)cc1,-56
18,O=C(Nc1c2c(nn1-c1ccccc1)CS(=O)(=O)C2)c1ccco1,-9.21
19,CN(C)c1ccc(CN2CCCCCC2)cc1,-6.11
20,CCCc1cc(=O)oc2cc(C)cc(OC(C)C(=O)NCc3cccnc3)c12 (stereo not shown),-47.3
21,O=C(CSc1ncnc2sc3c(c12)CCCC3)c1ccco1,6.66
22,CC1(C)CC2CC(C)(CN2C(=O)c2cc(-c3ccccc3O)on2)C1 (stereo not shown),12.7
23,N=c1c2c(-c3ccccc3)c(-c3ccccc3)n(Cc3ccccc3)c2ncn1CCO,-37.6
24,CC(C)Oc1ccc(CN2CCCC(CO)(Cc3ccc(F)cc3)C2)cc1 (stereo not shown),-58.7

row,SMILES,"hERG current change (%, negative = inhibition) at 10uM [%]"
1,O=C(COc1ccc([N+](=O)[O-])cc1)NCc1ccncc1,-67.6
2,CC(=O)c1ccc(OCC(O)CN2CC(C)OC(C)C2)cc1.Cl (stereo not shown),8.19
3,O=C(c1ccccc1)N(Cc1cccs1)C1CCS(=O)(=O)C1 (stereo not shown),12
4,CC(C)(C)c1cc(CCC(=O)NCc2ccccn2)cc(C(C)(C)C)c1O,-10.1
5,Fc1cccc(CNC2CCN(CCc3ccccc3)CC2)c1,-42.8
6,O=C(CSc1nnc(-c2cccs2)n1-c1ccccc1)NCc1ccc2c(c1)OCO2,-43.7
7,COc1ccc(C(C(=O)NC2CCCC2)N(C(=O)c2ccoc2C)c2ccccc2)cc1 (stereo not shown),-3.9
8,COc1ccc(CNCC(O)(c2ccccc2)c2ccc(F)cc2)cc1 (stereo not shown),-73.3
9,CCC(C)NC(=S)Nc1ccc2nc(N3CCOCC3)cc(C)c2c1 (stereo not shown),5.86
10,CN(C)S(=O)(=O)c1ccc2c(c1)Cc1cc(S(=O)(=O)N(C)C)ccc1-2,20.1
11,CCN(CC)C(=O)C(=O)c1cccn1-c1ccc(C#N)cc1,-18.8
12,CCC(C(=O)Nc1cc(C)nn1-c1nc(C)cc(C)n1)c1ccccc1 (stereo not shown),-67.7
13,O=C(O)COCC(=O)NCc1csc2ccccc12,2.75
14,CCCCCn1c(SCCC(C)C)nc2c1c(=O)[nH]c(=O)n2C,-11.9
15,Cc1nccn1-c1ccc(C(F)(F)F)cc1[N+](=O)[O-],11.2
16,Cc1ccc2c(c1)C1CN(C)CCC1N2Sc1ccccc1[N+](=O)[O-] (stereo not shown),-62.8
17,C#Cc1ccc(CN2CCC(N3CCC(C(=O)NCc4ccccn4)CC3)CC2)cc1,-72.2
18,CCOc1cc2c(cc1OCC)CN(CC(=O)Nc1ccccc1C(=O)NC1CC1)CC2,-31.4
19,c1cc2c3c(cccc3c1)C(N1CCOCC1)=N2,-31
20,CCOC(=O)N1CCC(NC(=O)C2CCCN(Cc3nc(-c4cccc(Cl)c4)oc3C)C2)CC1 (stereo not shown),-72.2
21,C=CCNC(=O)C(C)N1c2cccc3cccc(c23)S1(=O)=O (stereo not shown),9.53
22,COc1ccccc1-c1cc(C(=O)NCc2ccc(Cl)cc2)no1,3.64
23,O=C(O)/C(=C\c1c(C(=O)O)[nH]c2cc(Cl)cc(Cl)c12)c1ccccc1,13.3
24,COc1ccc(C(CNC(=O)C(C)c2ccc3cc(OC)ccc3c2)N(C)C)cc1 (stereo not shown),-7.44

row,SMILES,"hERG current change (%, negative = inhibition) at 10uM [%]"
1,CN(C)C(CNC(=O)c1ccc2ccccc2n1)c1ccccc1 (stereo not shown),11.1
2,COc1ccc(/C(C)=N/NC(=O)c2cc(C)[nH]n2)c(OC)c1,1.33
3,CCOc1ccc(NC(=O)CN(C)C(=O)c2cc([N+](=O)[O-])ccc2N2CCCCC2)cc1OCC,-43.9
4,Cc1c(C)[n+](=O)c(-c2ccc(Br)cc2)c(C)n1[O-],13.1
5,COC(=O)c1c(NC(C)=O)sc(C(=O)Nc2ccccc2OC)c1C,16.2
6,Fc1ccc(C[n+]2c(-c3ccccc3)cc(-c3ccccc3)cc2-c2ccccc2)cc1.[O-][Cl+3]([O-])([O-])[O-],-71.5
7,Cc1cc(Cl)ccc1C(=O)C1CCCN(C(=O)c2cnn(C(C)C)c2)C1 (stereo not shown),-17.7
8,CN(CCOc1ccc(Cl)cc1)C(=O)c1cc([N+](=O)[O-])ccc1N1CCOCC1,-66.7
9,Cc1ccc(NC(=O)CCn2cnc3cc(C)c(C)cc32)cc1,-8.26
10,O=C(N/C(=C\c1ccc([N+](=O)[O-])cc1)C(=O)N1CCOCC1)c1ccco1,-69.2
11,COc1ccc(C(=O)NCCc2nnc3ccc(SCC(=O)NCCc4ccc(OC)c(OC)c4)nn23)cc1,0.371
12,CC(=O)Nc1sc(C)c(C)c1C(=O)OCC(=O)Nc1ccccc1,5.91
13,O=C(NCC1CCCO1)c1ccc(COc2ccc(F)cc2)o1 (stereo not shown),-5.59
14,COc1ccc(CN2CCC(=O)N([C@H](CO)c3ccccc3)CC2)cc1,13.3
15,Cc1csc(SCC(=O)Nc2cc(S(=O)(=O)N3CCOCC3)ccc2N2CCOCC2)n1,-45.8
16,O=C(NCc1ccc2c(c1)OCO2)c1ccc2c(c1)C(=O)N(CC1CCCO1)C2=O (stereo not shown),2.28
17,O=C(Nc1ccccc1C(=O)O)c1ccc(NC(=O)c2ccc(Br)o2)cc1,11.7
18,Cl.Oc1ccc(CCNc2c3ccccc3nc3ccccc23)cc1O,-68.2
19,O=C(Nc1ccc(N2CCN(C(=O)c3cccs3)CC2)cc1)c1ccc(Br)o1,-75.8
20,Cc1nn(C(C)C(=O)NCCCN2CCCCCC2)c(=O)c2c1sc1ccccc12 (stereo not shown),-28.1
21,O=C(c1cc(-c2ccccc2)nc2ccccc12)N1CCOCC1,27.6
22,COc1ccc(OC)c(NC(=O)CS(=O)(=O)Cc2nc(-c3ccccc3C)oc2C)c1,7.66
